# Calls of active or inactive are those of the source.
# Experiments:
# [1] = test system: Human papillomavirus type 1a protein E7 (residues 44-93); test: HPV1a E7 fragment binders on microarrays, primary screen, biochemical, small-molecule microarray, residues 44-93, 635 nm fluorescence (AID 1108); details: small-molecule microarray binding, fluorescence 635 nm; higher = more signal;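 note: E7 fragment applied at 1 µg/mL in TBST for 1 h at 4 C; score combines spot fluorescence with its signal to noise ratio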
# [2] = modulators of HCV replicon luciferase signal, primary screen, HCV replication inhibitor project, Huh7 cells, luciferase reporter (AID 1109); details: 48 h, higher = more signal;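 note: huh7 hepatoma cells harbouring a luciferase neomycin HCV replicon reporter; luciferase luminescence as measure of HCV replicon replication; test concentration not given here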
# [3] = target: Left-right determination factor 2 (Homo sapiens) (UniProt O00292); test: LEFTY2 binders on small-molecule microarrays, primary screen, biochemical, small-molecule microarray, 635 nm fluorescence scan (AID 1110); details: LEFTY2 binding, higher = more signal
# [4] = target: Calmodulin-1 (Homo sapiens) (UniProt P0DP23); test: CALM1 binders on microarrays, EGTA buffer, profiling panel, biochemical, small-molecule microarray, Cy5-labelled CALM1 (AID 1111); details: Cy5-CALM1 binding fluorescence, higher = more signal;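 note: labelled calmodulin applied in Tris saline Tween buffer holding calcium plus EGTA and DTT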
# [5] = target: Calmodulin-1 (Homo sapiens) (UniProt P0DP23); test: calcium-bound CALM1 binders on microarrays, profiling panel, artefact control for SMM control-protein annotation, biochemical, small-molecule microarray, Cy5-labelled CALM1, plus calcium (AID 1112); details: Cy5-CALM1 binding fluorescence, higher = more signal;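 note: score merges spot fluorescence with signal to noise from triplicate slides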
# [6] = small-molecule microarray binders of probe aWnt5a, primary screen, biochemical, biotinylated probe, 635/667 nm fluorescence (AID 1113); details: higher = more signal;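 note: score merges 667 nm fluorescence intensity with signal-to-noise per printed feature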
# [7] = small-molecule microarray binders of probe aShh, primary screen, biochemical, biotinylated probe, 635/667 nm fluorescence (AID 1114); details: higher = more signal;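 note: probe is biotin-labelled aShh protein from a stem cell growth factor screen; measures binding of labelled protein to compounds printed on the slide; score merges feature fluorescence at 667 nm with signal-to-noise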
# [8] = small-molecule microarray binders of probe aNog, primary screen, biochemical, biotinylated probe, 635/667 nm fluorescence (AID 1115); details: higher = more signal;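 note: probe is biotinylated aNog protein used at 0.15 µg/mL for 1 h at 4 C; z-score combines 667 nm fluorescence of each spot with its signal to noise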
# [9] = target: Torsin-1A-interacting protein 1 (Homo sapiens) (UniProt Q5JTV8); test: LAP1 binders from COS7 cell lysate, primary screen, small-molecule microarray, 635/667 nm fluorescence (AID 1116); details: COS7-hLAP1 lysate binding, 635 nm fluorescence, higher = more signal
# [10] = target: Alpha-bungarotoxin (Bungarus multicinctus) (UniProt P60615); test: alpha-bungarotoxin binders on microarray, profiling panel, artefact control for SMM control protein annotation, biochemical, small-molecule microarray, Alexa647 label, 635/667 nm fluorescence (AID 1117); details: alpha-BTX-A647 binding fluorescence, higher = more signal
# Albumin (Bos taurus) = Albumin (Bos taurus) (UniProt P02769); test: bovine serum albumin binders on microarray, profiling panel, artefact control for SMM control protein annotation, biochemical, small-molecule microarray, Alexa647 label, 635/667 nm fluorescence (AID 1118); details: BSA-A647 binding, fluorescence 635 nm, higher = more signal;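 note: score merges 667 nm emission intensity and signal-to-noise per printed compound spot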
# [11] = small-molecule microarray binders of probe aXIP, primary screen, biochemical, NeuroSMM set, 635/667 nm fluorescence (AID 1119); details: higher = more signal, called active from +8 up or from −8 down;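 note: probe is the protein aXip251-270 applied at 1 µg/mL to compound-printed slides; binding of probe to printed compounds measured as 667 nm fluorescence plus signal to noise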
# [12] = small-molecule binders of probe aNOTCH3, primary screen, biochemical, small-molecule microarray, 635/667 nm fluorescence (AID 1120); details: higher = more signal;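 note: probe is a biotin-tagged antibody raised against NOTCH3 rather than NOTCH3 protein; score merges spot fluorescence near 667 nm with spot signal to noise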
# [13] = small-molecule binders of probe aNOTCH2, primary screen, biochemical, small-molecule microarray, 635/667 nm fluorescence (AID 1121); details: higher = more signal;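 note: score merges feature fluorescence read at 667 nm with its signal to noise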
# [14] = target: Carbonic anhydrase 2 (Homo sapiens) (UniProt P00918); test: CAII small-molecule binders, profiling panel, biochemical, small-molecule microarray, Alexa647-labelled CAII (AID 1122); details: CAII-A647 binding fluorescence, higher = more signal
# [15] = COS7 lysate on small-molecule microarray, probe aHis, 635 nm (AID 1123); details: COS7 cell lysate, fluorescence, higher = more signal;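 note: z-score combines 667nm fluorescence intensity with signal-to-noise per printed compound spot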
# [16] = compound binding in COS7 lysate, probe aLAP1, primary screen, cell lysate, small-molecule microarray (AID 1124); details: probe aLAP1, fluorescence, higher = more signal;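 note: lysate comes from COS7 cells expressing LAP1 and is applied at 0.3 µg/mL; score merges spot fluorescence near 667 nm with signal-to-noise over triplicate slides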
# Sam68 (KHDRBS1) = test: Sam68 small-molecule binders, primary screen, biochemical, small-molecule microarray, 635 nm fluorescence (AID 1125); details: small-molecule microarray binding, higher = more signal;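 note: score merges 667 nm channel intensity with signal to noise over triplicate slides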
# [17] = test system: Chordin-like protein 2 (CHRDL2); test: CHRDL2 small-molecule binders, primary screen, biochemical, small-molecule microarray, 635 nm fluorescence (AID 1126); details: small-molecule microarray binding, fluorescence 635 nm; higher = more signal;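 note: printed compound slides probed with Chrdl2 protein at 4 µg/mL for 1 h at 4 C; score merges 667 nm emission intensity with signal to noise over three replicate slides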
# [18] = target: Concanavalin-A (Canavalia ensiformis) (UniProt P02866); test: ConA small-molecule binders, primary screen, artefact control for SMM control protein annotation, biochemical, small-molecule microarray, Alexa647 label, 635 nm (AID 1127); details: ConA-A647 binding fluorescence, higher = more signal;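 note: z combines 667 nm emission intensity with signal-to-noise across three replicate slides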
# Chain of Concanavalin-A (Canavalia ensiformis) (P02866 whole entry, looked up): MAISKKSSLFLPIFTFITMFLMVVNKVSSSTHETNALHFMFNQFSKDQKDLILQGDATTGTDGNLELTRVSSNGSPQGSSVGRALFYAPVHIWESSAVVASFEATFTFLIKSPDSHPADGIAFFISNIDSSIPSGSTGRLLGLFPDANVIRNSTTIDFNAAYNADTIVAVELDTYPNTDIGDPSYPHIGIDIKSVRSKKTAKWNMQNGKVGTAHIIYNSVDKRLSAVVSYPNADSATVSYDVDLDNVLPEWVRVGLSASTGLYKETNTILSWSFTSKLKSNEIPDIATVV
# Chain of Left-right determination factor 2 (Homo sapiens) (O00292 whole entry, looked up): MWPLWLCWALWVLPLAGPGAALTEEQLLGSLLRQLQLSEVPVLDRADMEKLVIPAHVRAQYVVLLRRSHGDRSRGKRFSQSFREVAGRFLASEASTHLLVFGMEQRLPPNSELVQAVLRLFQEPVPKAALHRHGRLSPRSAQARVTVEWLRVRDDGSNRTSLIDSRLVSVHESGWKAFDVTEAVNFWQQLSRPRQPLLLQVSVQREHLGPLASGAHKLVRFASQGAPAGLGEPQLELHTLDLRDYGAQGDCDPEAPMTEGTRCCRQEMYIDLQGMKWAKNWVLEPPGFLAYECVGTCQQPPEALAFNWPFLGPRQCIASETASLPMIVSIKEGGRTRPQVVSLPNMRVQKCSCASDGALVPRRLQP
# Chain of Albumin (Bos taurus) (P02769 whole entry, looked up): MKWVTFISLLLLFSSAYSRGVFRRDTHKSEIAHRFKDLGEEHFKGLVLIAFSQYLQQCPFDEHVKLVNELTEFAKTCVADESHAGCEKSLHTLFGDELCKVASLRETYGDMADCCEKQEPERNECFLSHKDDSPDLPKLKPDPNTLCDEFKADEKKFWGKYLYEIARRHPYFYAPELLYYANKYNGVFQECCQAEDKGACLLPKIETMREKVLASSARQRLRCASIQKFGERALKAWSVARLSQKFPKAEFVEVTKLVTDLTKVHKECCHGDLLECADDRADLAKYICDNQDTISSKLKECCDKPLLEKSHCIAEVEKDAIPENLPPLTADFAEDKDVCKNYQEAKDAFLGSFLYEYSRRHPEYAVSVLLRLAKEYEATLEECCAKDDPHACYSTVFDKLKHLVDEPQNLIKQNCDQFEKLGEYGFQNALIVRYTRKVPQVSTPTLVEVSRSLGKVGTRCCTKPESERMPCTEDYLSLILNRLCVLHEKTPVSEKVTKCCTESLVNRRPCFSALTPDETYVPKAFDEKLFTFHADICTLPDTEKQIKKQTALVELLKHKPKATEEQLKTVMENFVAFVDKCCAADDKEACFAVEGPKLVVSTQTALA
# Chain of Torsin-1A-interacting protein 1 (Homo sapiens) (Q5JTV8 whole entry, looked up): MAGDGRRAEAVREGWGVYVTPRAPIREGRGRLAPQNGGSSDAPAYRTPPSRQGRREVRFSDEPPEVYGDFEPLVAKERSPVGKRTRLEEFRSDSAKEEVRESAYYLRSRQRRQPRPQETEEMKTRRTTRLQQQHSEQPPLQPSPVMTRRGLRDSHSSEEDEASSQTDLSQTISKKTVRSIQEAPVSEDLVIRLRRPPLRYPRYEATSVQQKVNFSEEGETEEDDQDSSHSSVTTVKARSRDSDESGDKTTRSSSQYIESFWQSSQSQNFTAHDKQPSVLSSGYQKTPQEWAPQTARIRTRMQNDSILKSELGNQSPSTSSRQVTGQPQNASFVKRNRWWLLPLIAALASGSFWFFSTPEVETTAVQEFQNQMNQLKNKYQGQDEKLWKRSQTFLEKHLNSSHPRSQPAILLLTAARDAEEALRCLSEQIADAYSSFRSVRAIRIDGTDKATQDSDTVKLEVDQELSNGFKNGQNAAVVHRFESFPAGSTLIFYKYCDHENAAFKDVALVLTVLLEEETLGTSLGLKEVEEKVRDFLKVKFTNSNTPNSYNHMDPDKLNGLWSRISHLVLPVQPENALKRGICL
# Chain of Alpha-bungarotoxin (Bungarus multicinctus) (P60615 whole entry, looked up): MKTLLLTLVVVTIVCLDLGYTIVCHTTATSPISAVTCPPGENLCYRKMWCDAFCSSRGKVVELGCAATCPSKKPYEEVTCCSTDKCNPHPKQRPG
SMILES,composite z-score [1],z-score [2],composite z-score [3],composite z-score [4],composite z-score [5],composite z-score [6],composite z-score [7],composite z-score [8],composite z-score [9],composite z-score [10],composite z-score (Albumin (Bos taurus)),composite Z-score [11],composite z-score [12],composite z-score [13],composite z-score [14],composite z-score [15],composite z-score [16],composite z-score (Sam68 (KHDRBS1)),composite z-score [17],composite z-score [18]
Cc1ccc(F)cc1S(=O)(=O)N[C@H]1CCN(Cc2ccc(OC(C)C)cc2)C1,1.34,-3.4,0.379,-0.781,-1.43,-0.187,-0.0959,-0.131,0.228,-0.494,-0.052,-0.058 (inactive),-0.0244,-0.19,0.231,1.89,0.659,0.65,0.544,-0.201
COC(=O)C1=CC(CCCO)=CC(c2cccs2)N(Cc2cc3c(cc2Br)OCO3)C=C1C(=O)OC (stereo not given),0.931,-1.64,0.578,1.69,0.458,0.0618,0.246,-0.0381,0.834,2.49,0.739,1.26 (inactive),0.062,-0.0645,0.769,2.43,0.0385,1.3,0.249,1.21
NC(=O)N1C(=O)C2C(C1=O)C1C=C(CCCO)C2C(C2CC2)N1Cc1sc2ccccc2c1Cl (stereo not given),0.173,-1.63,0.138,1.42,0.459,-0.0685,0.138,0.654,1.19,1.67,0.758,0.121 (inactive),-0.0362,-0.15,0.616,1.19,0.979,1.15,-0.0285,1.11
COc1ccc(NN2C(C(O)c3ccc(I)cc3)C=CC3C(=O)N(C4CCCCC4)C(=O)C32)cc1 (stereo not given),1.43,-2.6,0.349,1.21,0.679,0.18,-0.147,0.261,0.811,1.45,0.843,0.84 (inactive),0.394,-0.075,0.444,1.53,0.444,1.32,-0.195,1.1
COCCOC(=O)N1C(=O)[C@@]2(c3cc(C#CCCO)ccc31)[C@H](c1ccc(OCCO)cc1)N1[C@H](c3ccccc3)[C@H](c3ccccc3)OC(=O)[C@H]1[C@@H]2C(=O)N1CCCCCCC1,0.371,-0.882,1.39,1.99,0.953,0.779,0.599,0.952,3.39,2.3,-0.226,2.1 (inactive),1.26,0.675,0.67,2.7,1.95,1.33,1.43,1.13
